According to the supplement of paper PMC6555819:

Legend:
Experiment in all cases: PBM binding z-score (relative to random genomic background probes); higher = stronger binding; sequences stand for … in GC…GCGATTGACAGCGTAGAATGAAGG
[1] = system: FXR:RXRa (NR concentration 270 nM, RXRa partner concentration 90 nM)
How it was run: (§1)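 Binding buffer was PBS pH 7.4 with 2% milk, 0.02% Triton X-100, 1 mM DTT, 0.2 mg/mL BSA and 0.4 mg/ml salmon testes DNA. In it, ligand-free nuclear receptor dimers were incubated 1 h on custom Agilent 4×180K protein-binding microarrays carrying double-stranded probes. Antibodies against each partner (one per run) detected binding, and z-scores were calculated against random background probes after regression normalization of scanned fluorescence.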

[2] = system: LXRa:RXRa (NR concentration 270 nM, RXRa partner concentration 90 nM)
How it was run: as §1

[3] = system: LXRa homodimer (NR concentration 270 nM)
How it was run: as §1

[4] = system: LXRb:RXRa (NR concentration 270 nM, RXRa partner concentration 90 nM)
How it was run: as §1

[5] = system: LXRb homodimer (NR concentration 270 nM)
How it was run: as §1

[6] = system: PPARa:RXRa (NR concentration 270 nM, RXRa partner concentration 90 nM)
How it was run: as §1

[7] = system: PPARg:RXRa (NR concentration 180 nM, RXRa partner concentration 90 nM)
How it was run: as §1

[8] = system: PPARg:RXRa 270nM:90nM, anti-RXR (NR concentration 270 nM, RXRa partner concentration 90 nM)
How it was run: as §1

[9] = system: PPARg:RXRa 30nM:10nM, anti-RXR (NR concentration 30 nM, RXRa partner concentration 10 nM)
How it was run: as §1

[10] = system: PPARg:RXRa 90nM:30nM, anti-RXR (NR concentration 90 nM, RXRa partner concentration 30 nM)
How it was run: as §1

[11] = system: PPARg:RXRa DBDmut IVT, anti-RXR (DBD mutation: RXRa K156A/R161A, NR concentration 270 nM, RXRa partner concentration 90 nM)
How it was run: as §1

[12] = system: PPARg:RXRa IVT, anti-PPARg (NR concentration 270 nM, RXRa partner concentration 90 nM)
How it was run: as §1

[13] = system: PPARg DBDmut:RXRa IVT, anti-PPARg (DBD mutation: PPARg1 K132A/R137A, NR concentration 270 nM, RXRa partner concentration 90 nM)
How it was run: as §1

[14] = system: PPARg DBDmut IVT, anti-PPARg (DBD mutation: PPARg1 K132A/R137A, NR concentration 270 nM)
How it was run: as §1

[15] = system: PPARg homodimer (NR concentration 180 nM)
How it was run: as §1

[16] = system: PXR:RXRa (NR concentration 270 nM, RXRa partner concentration 90 nM)
How it was run: as §1

[17] = system: PXR homodimer (NR concentration 270 nM)
How it was run: as §1

[18] = system: RARa:RXR (NR concentration 270 nM, RXRa partner concentration 90 nM)
How it was run: as §1

[19] = system: RARa homodimer (NR concentration 270 nM)
How it was run: as §1

[20] = system: RARb:RXRa (NR concentration 270 nM, RXRa partner concentration 90 nM)
How it was run: as §1

Sequence	PBM binding z-score [1]	PBM binding z-score [2]	PBM binding z-score [3]	PBM binding z-score [4]	PBM binding z-score [5]	PBM binding z-score [6]	PBM binding z-score [7]	PBM binding z-score [8]	PBM binding z-score [9]	PBM binding z-score [10]	PBM binding z-score [11]	PBM binding z-score [12]	PBM binding z-score [13]	PBM binding z-score [14]	PBM binding z-score [15]	PBM binding z-score [16]	PBM binding z-score [17]	PBM binding z-score [18]	PBM binding z-score [19]	PBM binding z-score [20]
TCCTATAGGTAAAGGTGAAAGTCGAACGATATGA	1.05	1.25	-0.0559	1.25	-0.199	3.07	2.77	3.93	3.81	3.96	2.74	3.09	0.482	0.679	0.768	1.12	-0.316	1.49	0.203	1.96
CATACAGGGTCAGCTAGGCCCGAGTAGGGACGGC	4.65	3	-0.329	1.95	0.134	4.15	2.95	2.99	0.725	1.72	0.974	2.05	0.221	0.342	1.66	2.1	-0.596	3.11	0.256	4.08
ACTAGTTGGTCATCTGAGGTCACACACAATTCGG	3.47	5.26	5.1	4.09	1.65	3.98	2.52	2.62	1.13	2.05	2.52	3.08	1.2	0.851	3.6	5.61	2.26	4.86	1.05	3.69
GCTTACGGGTCAAAGGTTGTAGCATGAATAGAAT	7.18	4.99	0.175	4.72	0.259	6.6	9.83	8.57	7.45	9.31	5.13	5.38	0.728	1	3.02	5.04	0.237	7.21	0.364	3.99
GGAACGAGGGCAAGTTGTTAGCAGAGTTTGATGG	0.972	0.498	-0.221	0.541	-0.646	1.84	0.863	1.04	-0.161	0.479	3.77	2.94	-0.421	-0.269	0.194	0.979	0.561	0.459	-0.28	2.78
AGCCAAAGTTCAGGACGAGGTAACGTAAAGCACG	4.33	3.71	1.39	1.94	0.134	3.22	3.24	3.54	0.828	2.74	-0.0528	1.03	-0.637	-0.0617	1.29	2.65	0.942	2.64	0.246	4.33
